For 40 molecules, growth results are on record in PubChem BioAssay (NCI).

Compounds without any hit were thinned out: in the full panel of roughly 83,000, 20% have a hit.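 Results are percent growth after 48 hours of single-concentration exposure. 100 means growth as in untreated cells, lower positive values show inhibition; negative values down to -100 show cell death.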 A number with no mark means an inactive call. Active and inactive are the calls of the source. The calls were made as follows: active = growth percent below 10; inactive = the rest.

The test system of the assay is HL-60(TB) leukemia. In words: NCI-60 one-dose screen, 48 h (100 = growth as untreated, 0 = no growth, -100 = all killed). To be noted: 10 µM unless noted.
Consider `COc1ccc(NC(=O)c2sc3nc(-c4cnccn4)cc(-c4cccs4)c3c2N)cc1`, for which the growth is 56.2%.
With `C#C[C@]1(O)CC[C@H]2[C@@H]3CC=C4c5sc(-c6ccc7c(c6)OCO7)nc5CC[C@]4(C)[C@H]3CC[C@@]21C` the figure was 46.8%.
The value for `C=C1C(=O)O[C@@H]2C[C@@H](C)CCC(=O)[C@](C)(OC(C)=O)C[C@H](OC(=O)/C(C)=C\C)[C@@H]12` was 26.4%.
For `CN1CCN(c2ccc(Nc3nc(NCCNS(=O)(=O)c4ccccc4)c4sccc4n3)cc2)CC1`, the growth was 103%.
The value for `Nc1cc(-c2c[nH]c3ccc(Br)cc23)nc2cc(-c3c[nH]c4ccc(Br)cc34)nn12` was 9.1% (active).
The value for `Cc1ccc(S(=O)(=O)NCCNc2nc(Nc3ccc(N4CCN(C)CC4)cc3)nc3ccsc23)cc1` was 86.4%; that for `COc1ccc(N2CCN(C3=C(Cl)C(=O)C(C)=C(C)C3=O)CC2)cc1` was 80.3%.
Regarding `COc1ccc(-c2nc3ccc(-c4nnc(SCC(=O)Nc5ccc(C(=O)/C=C/c6ccc(Cl)cc6)cc5)o4)cc3[nH]2)cc1OC`, the growth was 88.7%.
The value for `COc1ccccc1-n1cc(C#N)c(N)c1C(=O)c1ccc(Cl)cc1` was 36.5%; that for `N/C(=N\C(N)=N\c1nc2ccccc2s1)c1ccc(Cl)cc1` was 90.3%.
The value for `Nc1ccc(-c2nnc(SCc3ccc(O)c4ncccc34)n2-c2ccccc2)cc1` was 11.5%.
As to `C#Cc1nc(C2=C(C)C(OC(=O)CCC(=O)O)CC2)cs1` (stereo not given), the growth was 101%.
With `CCOC(=O)C1=C(C)NC(C)=C(C(=O)OCc2ccccc2)C1c1cccc(C#N)c1` (stereo not given) the figure was 16.1%; with `O=C(Nc1ccc(-c2nc(-c3cccc(O)c3)c(-c3ccnc(Br)c3)[nH]2)cc1)c1ccccc1`, -53.1% (active); with `C#Cc1nc(C2=C(C)C(O)CC2)cs1` (stereo not given), 94.2%.
The value for `C#Cc1cc(C(=O)Nc2ccc(CNCCN3CCOCC3)c(C(F)(F)F)c2)ccc1C` was 86%.
The value for `CNC(=O)c1c(NC(=O)c2cccc(C(F)(F)F)c2F)sc2c1CCC(=O)C2` was 4.41% (active); that for `O=C(COc1ccc(/C=C2\C(=O)Nc3cc(Cl)ccc32)cc1)Nc1ccc(Cl)cc1` was 61%.
With `C#C[C@]1(O)CC[C@H]2[C@@H]3CC=C4c5sc(Nc6ccc(OC)nc6)nc5CC[C@]4(C)[C@H]3CC[C@@]21C`, the growth was 10.1%.
The value for `CCN(CC)CCOc1ccc(C(=C(C)c2ccc(OC)cc2)c2ccc(OCCN(CC)CC)cc2)cc1` was -42.9% (active).
The value for `COc1ccc(C2C(C#N)=C(N)Oc3c2sc2ccc(C)cc32)cc1` (stereo not given) was 12.5%.
For the molecule `Cc1ccc2c(n1)C(=O)C(Cl)=C(Nc1ccccc1C(=O)OC(C)(C)C)C2=O`, the growth is -32.7% (active).
For `OC1CCc2c(-c3ccc4ncnc(N5CCc6cc(F)c(Cl)cc65)c4c3)cncc21` (stereo not given), the growth was 34.3%.
The value for `O=C(Nc1nc2ccc(O)cc2s1)c1cccc(C(F)(F)F)c1` was 18.3%; that for `c1ccc(-c2n(Cc3ccc4ccccc4c3)c3c4ccccc4c4ccccc4c3[n+]2Cc2ccc3ccccc3c2)cc1` was -61.4% (active).
With `Cc1cccc2c3c(sc12)C(c1ccc(Cl)cc1)c1c(nc(CC(=O)Nc2ccccc2)[nH]c1=O)O3` (stereo not given) the figure was 71.3%.
The value for `CC1(C)CC[C@]23CC[C@]4(C)[C@H](CC[C@@H]5[C@@]6(C)CC[C@H](NCO)C(C)(C)[C@@H]6CC[C@]54C)[C@H]2[C@H]1OC3` was 4.17% (active).
Consider `COc1ccc(OC)c(NC2=C(Cl)C(=O)C(C)=C(C)C2=O)c1`, for which the growth is 74%.
The value for `Cc1cccc(/C=C/C(=O)Nc2ncc(Cc3cccc(C)c3)s2)c1` was 0.463% (active).
With `Cc1cc(O)c2c(c1)C(=O)C(c1c(C)cc3c(c1O)C(=O)C=CC3=O)=CC2=O`, the growth was 55%.
With `O=C(NCCn1ccnc1)c1ccc(-c2nc3ccc4[nH]ncc4c3c3c2CCCC3)cc1` the figure was 76.9%; with `COc1ccc2c(c1)c(-c1nnc(N)nc1-c1cn(C)c3ccccc13)cn2C`, 72.6%; with `CCNC(=NCCCN(C)C)N/C(N)=N/c1nc2ccccc2s1`, 90.9%.
In the case of `O=S(=O)(NC1CC2CCC1C2)c1ccc2c(c1)C(=NO)c1cc(S(=O)(=O)NC3CC4CCC3C4)ccc1-2` (stereo not given), the growth was -29.7% (active).
Consider `COc1ccc(NC(=O)[C@H](C)N)cc1C(=O)Nc1cccc(-c2cc(=O)c3c(OC)c(OC)c(OC)cc3o2)c1`, for which the growth is 58.9%.
With `NC(=O)c1c(NC(=O)c2ccc(C(F)(F)F)cc2)sc2c1CCC(=O)C2` the figure was 6.39% (active).
With `COc1ccc2c(c1)c(/C=N/Nc1ccnc3cc(Cl)ccc13)cn2C`, the growth was -52.2% (active).
With `COc1cc(C(=O)c2cc(C(C)=O)c3c(C)cccn23)cc(OC)c1OC`, the growth was 88.9%.
For the molecule `COc1cc(-c2nc3sccn3c2-c2ccnc(S(C)(=O)=O)n2)ccc1F`, the growth was 93.9%.
With `CN(C)c1ccc(/C=N/Nc2nc(N/N=C/c3ccc(N(C)C)cc3)nc(N3CCCCC3)n2)cc1` the figure was -38% (active).
